Experiment [1] can be described thus: A CellTox Green Cytotoxicity Assay to monitor cytotoxicity in HEK293 cells - 8 hour (AID 1224884). Further: nearly all actives have a fitted effect of over 35% in size. A digest of the protocol: (§1)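 Homogeneous no-lysis format: HEK293 cell suspension mixed with CellTox Green reagent, seeded, incubated 5 h at 37 C/5% CO2, then dosed by pintool with compound in DMSO.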
A short description of experiment [2]: qHTS RealTime-Glo MT Cell Viability Assay in HepG2 cells - 16 hour (AID 1224885). Further: nearly all actives have a fitted effect of over 50% in size. Summed up:
(§2)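 Tox21 10K library screened in qHTS format on HepG2 cells carrying RealTime-Glo reagents. Compounds were added after a 5 h preincubation, and the luminescent signal from continuous culture was measured repeatedly during 40 h treatment.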
On the technique in general: Quantitative high-throughput screening tests each substance at several concentrations.

Experiment [3] can be described thus: qHTS RealTime-Glo MT Cell Viability Assay in HEK293 cells - 24 hour (AID 1224886). Further: top concentration of the series differs between compounds; nearly all actives have a fitted effect of over 50% in size. Summed up:
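Luminescence generated by NanoLuc from substrate produced by living HEK293 cells served as the viability signal. Each value reflects the reading at its stated time point during continuous 40 h compound exposure at 37 C.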

Experiment [4] can be described thus: qHTS RealTime-Glo MT Cell Viability Assay in HEK293 cells - 8 hour (AID 1224887). Further: top concentration of the series differs between compounds; nearly all actives have a fitted effect of over 50% in size. Summed up: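 Measured as luminescence from the same continuously cultured HEK293 wells at successive time points (0, 8, 16, 24, 32, 40 h) after compound addition. Reagent present from seeding; dosing at 5 h; incubation 37 C.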
Experiment [5] in a line: A CellTox Green Cytotoxicity Assay to monitor cytotoxicity in HEK293 cells - 16 hour (AID 1224888). Further: nearly all actives have a fitted effect of over 35% in size. Summed up: as §1
A short description of experiment [6]: qHTS RealTime-Glo MT Cell Viability Assay in HepG2 cells - 0 hour (AID 1224889). Further: nearly all actives have a fitted effect of over 50% in size. Summed up: as §2
The nature of experiment [7]: A CellTox Green Cytotoxicity Assay to monitor cytotoxicity in HepG2 cells - 8 hour (AID 1224890). Further: nearly all actives have a fitted effect of over 45% in size. Summed up: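 Fluorescent DNA-binding dye, 600 HepG2 cells/well, 5 h preincubation then compound in DMSO; same plates read at 0–40 h, 37 C.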
The nature of experiment [8]: qHTS assay to identify small molecule antagonists of the estrogen receptor alpha (ER-alpha) signaling pathway using the BG1 cell line in the presence of 0.1 nM 17-beta-estradiol - cell viability counter screen (AID 1259241). Further: nearly all actives have a fitted effect of over 40% in size. A digest of the protocol:
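Viability in VM7Luc4E2 cells after 22 hr compound exposure under 0.1 nM 17beta-estradiol stimulation, by CellTiter-Fluor.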

A short description of experiment [9]: qHTS assay to identify small molecule antagonists of the androgen receptor (AR) signaling pathway using the MDA cell line in the presence of 0.5 nM R1881 - cell viability counter screen (AID 1259242). Further: nearly all actives have a fitted effect of over 45% in size. Summed up: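 Human breast carcinoma MDA-kb2 cells, cultured without CO2, receive compounds alongside 0.5 nM (final) R1881 agonist. After 16 hr at 37C, viability is taken as live-cell protease signal.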

For experiment [10], the target named is Androgen receptor (Homo sapiens) (UniProt P10275). In words: qHTS assay to identify small molecule antagonists of the androgen receptor (AR) signaling pathway using the MDA cell line in the presence of 0.5 nM R1881 (AID 1259243). Further: nearly all actives have a fitted effect of over 50% in size. Further: potency means the concentration at half of the fitted maximal effect. A digest of the protocol: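 Cells: MDA-kb2 (MMTV-luc). Stimulus: 0.5 nM R1881. Time: 16 hr, 37C, no CO2. Detection: ONE-Glo luminescence after 30 min at RT.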
Sequence of Androgen receptor (Homo sapiens) (P10275 whole entry, looked up): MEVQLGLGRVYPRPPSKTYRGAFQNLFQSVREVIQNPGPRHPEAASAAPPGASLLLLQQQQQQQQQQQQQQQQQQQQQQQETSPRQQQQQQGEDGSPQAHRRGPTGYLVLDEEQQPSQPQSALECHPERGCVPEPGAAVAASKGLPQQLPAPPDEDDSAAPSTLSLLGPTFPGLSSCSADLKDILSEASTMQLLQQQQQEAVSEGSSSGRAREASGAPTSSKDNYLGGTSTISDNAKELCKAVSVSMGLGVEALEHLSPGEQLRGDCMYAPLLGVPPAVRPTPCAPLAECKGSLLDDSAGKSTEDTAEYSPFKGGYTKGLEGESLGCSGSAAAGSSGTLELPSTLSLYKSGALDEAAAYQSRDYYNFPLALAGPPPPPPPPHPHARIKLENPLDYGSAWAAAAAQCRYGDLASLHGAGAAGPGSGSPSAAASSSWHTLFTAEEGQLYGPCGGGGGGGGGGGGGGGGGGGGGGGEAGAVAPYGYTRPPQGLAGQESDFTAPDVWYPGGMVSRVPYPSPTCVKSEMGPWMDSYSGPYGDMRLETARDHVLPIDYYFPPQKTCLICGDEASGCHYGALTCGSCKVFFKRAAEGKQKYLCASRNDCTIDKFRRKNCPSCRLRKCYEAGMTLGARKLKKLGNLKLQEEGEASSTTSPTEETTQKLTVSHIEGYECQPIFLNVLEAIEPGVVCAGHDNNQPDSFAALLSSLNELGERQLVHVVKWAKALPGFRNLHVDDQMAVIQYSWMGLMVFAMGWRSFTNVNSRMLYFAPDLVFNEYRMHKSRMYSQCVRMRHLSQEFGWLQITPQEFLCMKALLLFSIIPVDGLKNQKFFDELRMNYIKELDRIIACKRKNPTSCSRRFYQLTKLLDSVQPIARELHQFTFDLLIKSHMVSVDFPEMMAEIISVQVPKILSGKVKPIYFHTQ

Experiment [11] is described as follows: qHTS assay to identify small molecule HDAC inhibitors (AID 1259364).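 Further: wild-type HCT-116 cells with endogenous class I/II HDAC activity; top concentration of the series differs between compounds; nearly all actives have a fitted effect of over 45% in size.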 A digest of the protocol: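 After a 2 hr compound incubation (37C, 5% CO2), HCT-116 cells seeded at 1,500/well the day before received HDAC-Glo reagent; signal read as luminescence after 30 min at room temperature.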
Experiment [12] is described as follows: qHTS assay to identify small molecule antagonists of the sonic hedgehog signaling (Shh) pathway - cell viability counter screen (AID 1259367). Further: nearly all actives have a fitted effect of over 55% in size. Further: potency means the concentration at half of the fitted maximal effect. A digest of the protocol:
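Cytotoxicity was assessed in parallel with Shh reporter activity by measuring live-cell protease fluorescence (CellTiter-Fluor) in NIH/3T3 cells stably carrying Gli1-Luc, treated with compound under conditioned medium stimulation for 23 hr plus 1 hr reagent incubation.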

Experiment [13] is described as follows: qHTS assay to identify small molecule agonists of the sonic hedgehog signaling (Shh) pathway (AID 1259368; calls by dose curve;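 further: NIH/3T3-derived 3T3Gli1-Luc cells carrying a stable Gli1-driven firefly luciferase reporter; series mostly up to about 92 µM; nearly all actives have a fitted effect of over 15% in size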). A digest of the protocol: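 Stable NIH/3T3 Gli1-Luc reporter clone; 24 hr cpd exposure after a 4 hr settling period; luminescence endpoint.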
A short description of experiment [14]: qHTS assay to identify small molecule antagonists of the sonic hedgehog signaling (Shh) pathway (AID 1259369; calls by dose curve; further: nearly all actives have a fitted effect of over 45% in size; further: potency means the concentration at half of the fitted maximal effect). A digest of the protocol:
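Gli1 transcriptional reporter (firefly Luc) in NIH/3T3 background, conditioned-medium activated. 24hr exposure, luminescence endpoint.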

Experiment [15] addresses Estrogen receptor beta (Homo sapiens) (UniProt Q92731). Put plainly: qHTS assay to identify small molecule antagonists of the estrogen receptor beta (ER-beta) signaling pathway (AID 1259378; active means well fitted inhibition curve with a large enough effect in the signal ratio in the repeat runs, not every such curve was filed as active; the % refers to the signal ratio). Summed up:
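ER-beta-UAS-bla HEK293T (GripTite) cells in 2% charcoal-stripped FBS medium were preincubated 6 hr at 37C, dosed with compound, then stimulated with 1 nM E2 (final) for 16 hr; beta-lactamase reporter read by B/G FRET fluorescence after 2 hr substrate loading.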

Experiment [16] concerns the target Estrogen receptor (Homo sapiens) (UniProt P03372). In words: qHTS assay to identify small molecule antagonists of the estrogen receptor alpha (ER-alpha) signaling pathway using the BG1 cell line in the presence of 0.1 nM 17-beta-estradiol (AID 1259244). Further: nearly all actives have a fitted effect of over 50% in size. Summed up: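 Seeding of stripped-serum-adapted VM7Luc4E2 cells, 24 h attachment, compound transfer, then 0.1 nM final 17beta-estradiol; after 22 h incubation, ONE-Glo reagent and luminescence reading.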

Experiment [17] is described as follows: qHTS assay to identify small molecule HDAC inhibitors - cell viability counter screen (AID 1259365). A digest of the protocol: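 Cytotoxicity was gauged in wild-type HCT-116 cells after a brief 2hr treatment with DMSO-dissolved compounds at 37C and 5% CO2, using CellTiter-Glo luminescence developed for 30min at room temperature.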
Experiment [18] is described as follows: qHTS assay to identify small molecule agonists of the sonic hedgehog signaling (Shh) pathway - cell viability counter screen (AID 1259366). Further: nearly all actives have a fitted effect of over 50% in size. Further: potency means the concentration at half of the fitted maximal effect. Summed up: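 Stable Gli1-Luc NIH/3T3 clone, 2,000 cells/well. Compound exposure 24hr at 37C. Read-out: CellTiter-Fluor fluorescence.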
Experiment [19] addresses Estrogen receptor beta (Homo sapiens) (UniProt Q92731). Put plainly: qHTS assay to identify small molecule agonists of the estrogen receptor beta (ER-beta) signaling pathway (AID 1259377; active means well fitted activation curve with a large enough effect in the signal ratio in the repeat runs, not every such curve was filed as active; the % refers to the signal ratio). Summed up: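 Measured by fluorescence intensity from a B/G FRET beta-lactamase substrate (2 h, room temperature) in ER-beta-UAS-bla HEK293T cells treated with DMSO-dissolved compounds for 16 hr at 37C and 5% CO2.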

Values without a mark were called inactive. Inconclusive results are not listed. Calls of active or inactive are those of the source. Unless noted, the call rests on the fitted dose curve; in most records, active means well fitted curve in the direction sought with a large enough effect in the repeat runs; inconclusive means weak or mixed curves; inactive means no such curve, though single readings can be large; an effect the other way counts as inactive or inconclusive.
On the % scale 0 is the no-effect control and ±100 the full control effect.

Sequence of Estrogen receptor (Homo sapiens) (P03372 whole entry, looked up): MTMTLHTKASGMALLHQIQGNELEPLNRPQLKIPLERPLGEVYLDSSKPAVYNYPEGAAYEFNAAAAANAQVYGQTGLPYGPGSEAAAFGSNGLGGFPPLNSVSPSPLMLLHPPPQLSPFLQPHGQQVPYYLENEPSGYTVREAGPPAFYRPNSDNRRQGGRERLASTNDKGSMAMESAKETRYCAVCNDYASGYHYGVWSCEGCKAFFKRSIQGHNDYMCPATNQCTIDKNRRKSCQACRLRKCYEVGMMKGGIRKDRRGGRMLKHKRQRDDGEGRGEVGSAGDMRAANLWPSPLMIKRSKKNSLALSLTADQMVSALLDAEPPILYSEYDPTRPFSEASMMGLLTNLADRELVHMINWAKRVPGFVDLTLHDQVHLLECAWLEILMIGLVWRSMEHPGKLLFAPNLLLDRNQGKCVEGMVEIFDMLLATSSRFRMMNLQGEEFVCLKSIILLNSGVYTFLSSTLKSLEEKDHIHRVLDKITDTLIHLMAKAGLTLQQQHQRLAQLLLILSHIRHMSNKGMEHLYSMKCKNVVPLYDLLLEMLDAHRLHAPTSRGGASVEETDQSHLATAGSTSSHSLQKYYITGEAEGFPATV
Sequence of Estrogen receptor beta (Homo sapiens) (Q92731 whole entry, looked up): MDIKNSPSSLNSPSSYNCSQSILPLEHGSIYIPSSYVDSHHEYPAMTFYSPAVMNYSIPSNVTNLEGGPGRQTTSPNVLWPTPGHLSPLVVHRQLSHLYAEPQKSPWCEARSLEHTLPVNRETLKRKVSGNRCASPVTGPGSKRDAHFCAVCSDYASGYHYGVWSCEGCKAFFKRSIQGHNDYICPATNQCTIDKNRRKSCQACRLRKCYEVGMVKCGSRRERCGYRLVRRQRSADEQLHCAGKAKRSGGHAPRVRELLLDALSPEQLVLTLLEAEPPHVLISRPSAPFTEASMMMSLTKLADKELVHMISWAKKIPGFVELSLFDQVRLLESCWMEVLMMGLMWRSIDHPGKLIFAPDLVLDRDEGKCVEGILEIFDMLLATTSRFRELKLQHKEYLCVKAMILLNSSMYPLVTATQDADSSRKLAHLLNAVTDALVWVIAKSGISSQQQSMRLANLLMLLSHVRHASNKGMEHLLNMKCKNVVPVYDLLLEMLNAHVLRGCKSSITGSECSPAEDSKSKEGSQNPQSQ

For `COc1cc(C(C)C)ccc1C`, the figures for the cytotoxicity increase in experiment [1] and in [7] were -0.16% [at 15.8 µM] and -11.9% [at 15.8 µM], respectively. Also, the activity change, negative = cytotoxic in experiment [2] is -0.349% [at 15.8 µM]. Besides, the activity change, negative = cytotoxicity was 0.818% [at 15.8 µM] in experiment [3], 1.54% [at 15.8 µM] in experiment [4], -5.12% [at 15.8 µM] in experiment [6] and -2.73% [at 19 µM] in [8]. The activity change in experiment [5] was -2.08% [at 15.8 µM, stronger effect = higher value]; in experiment [13] it was 1.1% [at 18.9 µM, stronger effect = higher value]. In addition, the values for the viability change, negative = cytotoxic in experiment [9] and in [12] were 0.996% [at 19 µM] and 0.176% [at 19 µM], respectively. In addition, the values for the activity, negative = inhibition in experiment [10] and in experiment [15] were -0.285% [at 19 µM] and -9.09% [at 19 µM], respectively. Besides, the activity change, negative = inhibition in experiment [11] was 3.05% [at 19 µM]; in [14], -24.4% [at 19 µM].
Regarding `[Cl][Sc]([Cl])[Cl]`, the Potency result in experiment [1], in experiment [2], in [3], in experiment [4], in [5] and in experiment [6] was “inactive” throughout. Besides, the Potency result in experiment [7], in experiment [8], in [9], in experiment [10], in experiment [16] and in experiment [11] was “inactive” in each case. Besides, the Potency entry in experiment [17], in experiment [12], in experiment [13] and in [14] was “inactive” each time.
Turning to `CCc1cccc(CC)c1`, the Potency result in [1], in experiment [2], in experiment [3], in experiment [4], in experiment [5] and in experiment [6] was “inactive” in each case. Also, the Potency result in experiment [7], in [8], in experiment [9], in experiment [10], in experiment [16] and in experiment [11] was “inactive” each time. In addition, the Potency result in experiment [17], in [18], in experiment [12], in experiment [13], in experiment [14] and in experiment [15] was “inactive” in each case. In addition, the compound was classed as inactive in experiment [19].
In the case of `COc1cc(OC)nc(NC(=O)NS(=O)(=O)Nc2ccccc2C(=O)N(C)C)n1`, the Potency entry in experiment [1], in experiment [2], in experiment [3], in [4], in [5] and in experiment [6] was “inactive” each time. The Potency entry in experiment [7], in experiment [8], in experiment [9], in experiment [16], in experiment [11] and in [17] was “inactive” each time. For the same compound, the Potency entry in experiment [18], in experiment [12], in [13] and in experiment [15] was “inactive” each time. Further, the compound was called inactive in experiment [19].
On to `C=Cc1ccc(O)c(OC)c1`, for which the Potency entry in [1], in experiment [2], in experiment [3], in experiment [4], in [5] and in [6] was “inactive” throughout. Also, the Potency result in experiment [7], in experiment [8], in experiment [9], in experiment [11], in experiment [17] and in [13] was “inactive” each time. Further, in experiment [15], the Potency entry is “inactive”. Moreover, the figures for the Potency in [18], in [12] and in experiment [14] were 54.5 µM (active), 27.3 µM (active) and 13.7 µM (active), respectively.
For `CCOC=C(C(=O)OCC)C(=O)OCC`, the Potency entry in [1], in [2], in experiment [3], in [4], in [5] and in experiment [6] was “inactive” throughout. Besides, the Potency entry in [7], in [8], in experiment [9], in [10], in [16] and in [11] was “inactive” each time. In addition, the Potency result in experiment [17], in experiment [12], in experiment [13], in experiment [14] and in experiment [15] was “inactive” each time.
Consider `Cc1ccc2sc3cccc(C)c3c2c1`, for which the Potency entry in experiment [1], in experiment [2], in [3], in experiment [4], in [5] and in experiment [6] was “inactive” in each case. Further, the Potency entry in experiment [7], in experiment [8], in experiment [9], in [16], in experiment [11] and in experiment [17] was “inactive” throughout. The Potency result in experiment [18], in experiment [12], in [13], in experiment [14] and in [15] was “inactive” each time. The Potency in [10] was 8.63 µM (active). Moreover, the result in experiment [19] was inactive.
